A short description of the test: chemical genetic growth profiling, strain panel (AID 1159580).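 Note: tested at 20 µM; growth read once vehicle control cultures reached saturation at 30 °C; 1 = growth at the plate median or of vehicle wells; lower values mean less growth of the strain.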 To be noted: S. cerevisiae deletion strains, growth OD.
Where [1] appears, read: locus YGR078C, strain PAC10, hits give low values.
[2] abbreviates: locus YHR030C, strain SLT2, hits give low values.
Where [3] appears, read: locus YPL055C, strain LGE1, hits give low values.

The campaign covered roughly 5,500 compounds. About 2,000 (36%) were called active. About 18% were inconclusive and are not listed. This is one part of the list. A number with no mark means an inactive call. Cut-off read from the data, not from the text of the source: active = normalized growth mostly below about 0.91 (no sharp cut-off); inconclusive = no clear call, values can overlap the other calls; inactive = mostly above about 0.92.

Turning to `Nc1cccc2c1C(=O)c1ccccc1-2`, the normalized growth (locus YAL013W, strain DEP1, hits give low values) is 0.676 (active); the normalized growth (locus YBR229C, strain ROT2, hits give low values) is 0.313 (active); the normalized growth (locus YCL061C, strain MRC1, hits give low values) is 0.438 (active); the normalized growth (locus YDL101C, strain DUN1, hits give low values) is 0.368 (active); the normalized growth (locus YDR150W, strain NUM1, hits give low values) was 0.95; the normalized growth (locus YEL061C, strain CIN8, hits give low values) was 0.516 (active). For the same molecule, the normalized growth under setting [1] is 0.617 (active); the normalized growth under setting [2] is 0.134 (active); the normalized growth (locus YHR087W, strain rtc3, hits give low values) was 0.0566 (active); the normalized growth (locus YJR043C, strain POL32, hits give low values) is 0.756 (active); the normalized growth (locus YJR075W, strain HOC1, hits give low values) is 0.0797 (active); the normalized growth (locus YKL190W, strain CNB1, hits give low values) is 0.046 (active). In addition, the normalized growth (locus YLR039C, strain RIC1, hits give low values) was 0.06 (active); the normalized growth (locus YLR058C, strain SHM2 (second series), hits give low values) was 0.0581 (active); the normalized growth (locus YLR085C, strain ARP6, hits give low values) is 0.0974 (active); the normalized growth (locus YLR262C, strain YPT6, hits give low values) was 0.138 (active); the normalized growth (locus YML094W, strain GIM5, hits give low values) was 0.553 (active); the normalized growth (locus YMR219W, strain ESC1, hits give low values) was 0.664 (active). The normalized growth by setting is: (locus YMR263W, strain SAP30, hits give low values) 0.837 (active); (locus YNL153C, strain GIM3, hits give low values) 0.125 (active); (locus YNL298W, strain CLA4 (second series), hits give low values) 0.267 (active); (locus YNL322C, strain KRE1, hits give low values) 1.03; (locus YNR030W, strain Alg12, hits give low values) 0.729 (active); (locus YOL006C, strain TOP1, hits give low values) 0.0699 (active). Moreover, the normalized growth under setting [3] was 0.6 (active); the normalized growth (locus YPL241C, strain CIN2, hits give low values) was 0.675 (active); the normalized growth (locus YPR135W, strain CTF4, hits give low values) is 0.167 (active).

With `O=C1c2ccccc2C(=O)C1(O)C1(O)C(=O)c2ccccc2C1=O`, the normalized growth was 1.04 under setting [2]; 1.04 (locus YHR079C, strain IRE1, hits give low values); 1.04 (locus YJL095W, strain BCK1, hits give low values); 0.953 (locus YJR066W, strain TOR1, hits give low values); 1.03 (locus YLR113W, strain HOG1, hits give low values); 0.984 (locus YNL183C, strain NPR1, hits give low values). For the same molecule, the normalized growth (locus YOR231W, strain MKK1, hits give low values) is 1.05 and the normalized growth (locus YPL256C, strain CLN2, hits give low values) was 1.07.

Regarding `Nc1ccc2c3c(cccc13)C(=O)NC2=O`, the normalized growth is, setting by setting: (locus YAL040C, strain CLN3, hits give low values) 0.997; (locus YCL061C, strain MRC1 (second series), hits give low values) 1; (locus YER002W, strain NOP16, hits give low values) 0.998; under setting [1], 0.981; (locus YMR307W, strain GAS1, hits give low values) 0.995; (locus YNL128W, strain TEP1, hits give low values) 0.988. For the same molecule, the normalized growth runs as follows: (locus YNL175C, strain NOP13, hits give low values) 0.999; (locus YNL197C, strain WHI3, hits give low values) 1.01; (locus YNL224C, strain SQS1, hits give low values) 0.985; (locus YOR083W, strain WHI5 (second series), hits give low values) 0.965; under setting [3], 1.01.

The values are drawn from PubChem BioAssay AID1159580 (chemical genetic matrix, 2015).
